Test results published in PubChem BioAssay (NCATS).
Records with an inconclusive call do not appear. Activity calls are given as the source filed them. Calls follow the shape of the dose curve; as a rule, active = well fitted curve in the direction sought with a large enough effect; inconclusive = small, poorly fitted or top-dose-only effect, or another doubt; inactive = no such curve, though single readings can be large; an effect the other way counts as inactive or inconclusive.

How the values were obtained:
NIH3T3 [1] = experiment: Cytotoxic Profiling of Annotated Libraries Using Quantitative High-Throughput Screening (AID 1296008); settings: Five cell lines viability, CellTiter-Glo ATP luminescence, 48-72 h; max response: stronger effect = lower value; also: nearly all actives have a fitted effect of over 60% in size
Outline: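 Compounds were pin-transferred onto cells and incubated 48 or 72 hr at 37 degree Celsius, 95% humidity. CellTiter-Glo was added, plates sat 10 min at room temperature, then ATP-coupled luminescence was imaged as the viability read-out.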

HACAT = experiment: qHTS assay to identify novel small-molecules to repurpose for Merkel cell carcinoma treatment (AID 1296009); settings: MCC and control cell lines, CellTiter-Glo viability, 72 h; at 44.8 µM (top of the series) unless noted; also: nearly all actives have a fitted effect of over 60% in size
Outline: (§1)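 Cells exposed to NPC (8-point) and MIPE (11-point) compound dilutions for 72 hr at 37 degree celsius; viability read by CellTiter-Glo luminescence, normalized to no-cell and DMSO in-plate controls.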

MCC-13 = experiment: as above; settings: MCC and control cell lines, CellTiter-Glo viability, 72 h; series mostly up to 46 µM
Outline: as §1

MKL-1 = experiment: as above; settings: MCC and control cell lines, CellTiter-Glo viability, 72 h; series mostly up to 46 µM
Outline: as §1

WaGa = experiment: as above; settings: MCC and control cell lines, CellTiter-Glo viability, 72 h; series mostly up to 46 µM
Outline: as §1

C33A = experiment: Primary qHTS to identify gynecologic anti-cancer compounds using libraries of approved drugs and bioactive compounds (AID 1345084); settings: Gynecologic cancer cell panel viability, ATPlite luminescence, 48 h; series mostly up to 57.5 µM; also: nearly all actives have a fitted effect of over 55% in size
Outline: (§2)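 Cells, 1,000 per well, were allowed to settle for 16 h at 37 C before compound addition. Five concentrations were tested for 48 h, and viability was read by ATPlite luminescence after 15 min at room temperature.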

CAOV3 = experiment: as above; settings: Gynecologic cancer cell panel viability, ATPlite luminescence, 48 h; series mostly up to 57.5 µM
Outline: as §2

CASKI = experiment: as above; settings: Gynecologic cancer cell panel viability, ATPlite luminescence, 48 h; series mostly up to 57.5 µM
Outline: as §2

Es-2 = experiment: as above; settings: Gynecologic cancer cell panel viability, ATPlite luminescence, 48 h; series mostly up to 57.5 µM
Outline: as §2

HeLa = experiment: as above; settings: Gynecologic cancer cell panel viability, ATPlite luminescence, 48 h; series mostly up to 57.5 µM
Outline: as §2

Hek293T [2] = experiment: as above; settings: Gynecologic cancer cell panel viability, ATPlite luminescence, 48 h, control line for the selectivity index; series mostly up to 57.5 µM
Outline: as §2

JEG-3 = experiment: as above; settings: Gynecologic cancer cell panel viability, ATPlite luminescence, 48 h; series mostly up to 57.5 µM
Outline: as §2

PA-1 = experiment: as above; settings: Gynecologic cancer cell panel viability, ATPlite luminescence, 48 h; series mostly up to 57.5 µM
Outline: as §2

SKOV3 = experiment: as above; settings: Gynecologic cancer cell panel viability, ATPlite luminescence, 48 h; series mostly up to 57.5 µM
Outline: as §2

HEK293T [3] = experiment: qHTS assay to identify novel small-molecules to repurpose for Merkel cell carcinoma treatment (AID 1296009); settings: MCC and control cell lines, CellTiter-Glo viability, 72 h; at 44.8 µM (top of the series) unless noted; also: nearly all actives have a fitted effect of over 60% in size
Outline: as §1

MCC-26 = experiment: as above; settings: MCC and control cell lines, CellTiter-Glo viability, 72 h; series mostly up to 46 µM
Outline: as §1

MKL-2 = experiment: as above; settings: MCC and control cell lines, CellTiter-Glo viability, 72 h; series mostly up to 46 µM
Outline: as §1

UISO = experiment: as above; settings: MCC and control cell lines, CellTiter-Glo viability, 72 h; series mostly up to 46 µM
Outline: as §1

OV90 = experiment: Primary qHTS to identify gynecologic anti-cancer compounds using libraries of approved drugs and bioactive compounds (AID 1345084); settings: Gynecologic cancer cell panel viability, ATPlite luminescence, 48 h; series mostly up to 57.5 µM; also: nearly all actives have a fitted effect of over 55% in size
Outline: as §2

NIH3T3 [4] = experiment: qHTS assay to identify novel small-molecules to repurpose for Merkel cell carcinoma treatment (AID 1296009); settings: MCC and control cell lines, CellTiter-Glo viability, 72 h; at 44.8 µM (top of the series) unless noted; also: nearly all actives have a fitted effect of over 60% in size
Outline: as §1
% is scaled to controls: 0 for no effect and ±100 for the full control effect.

c1ccc(CCNc2nc(-c3ccccc3)cs2)cc1
inactive: max response (NIH3T3 [1]) -13.6% | outcome (HACAT) | Potency (MCC-13) | Potency (MKL-1) | Potency (WaGa) | Potency (C33A) | Potency (CAOV3) | Potency (CASKI) | Potency (Es-2) | Potency (HeLa) | Potency (Hek293T [2]) | Potency (JEG-3) | Potency (PA-1) | Potency (SKOV3)

CCCCCCCCCCCCCCCCCC(=O)O
inactive: max response (NIH3T3 [1]) -5.96% | outcome (HACAT) | outcome (HEK293T [3]) | Potency (MCC-13) | Potency (MCC-26) | Potency (MKL-1) | Potency (MKL-2) | Potency (UISO) | Potency (WaGa) | Potency (C33A) | Potency (CAOV3) | Potency (CASKI) | Potency (Es-2) | Potency (HeLa) | Potency (Hek293T [2]) | Potency (JEG-3) | Potency (OV90) | Potency (PA-1) | Potency (SKOV3)

C[N+]1(C)[C@@H]2CC(OC(=O)[C@H](CO)c3ccccc3)C[C@H]1[C@@H]1O[C@@H]12 (stereo partly drawn)
inactive: max response (NIH3T3 [1]) 4.27% | outcome (HACAT) | outcome (HEK293T [3]) | Potency (MCC-13) | Potency (MCC-26) | Potency (MKL-1) | Potency (MKL-2) | Potency (UISO) | Potency (WaGa) | Potency (C33A) | Potency (CAOV3) | Potency (CASKI) | Potency (Es-2) | Potency (HeLa) | Potency (Hek293T [2]) | Potency (JEG-3) | Potency (OV90) | Potency (PA-1) | Potency (SKOV3)

NCCO
inactive: max response (NIH3T3 [1]) -0.614% | outcome (HACAT) inactive [at 92 µM] | Potency (MCC-13) | Potency (MCC-26) | Potency (MKL-1) | Potency (MKL-2) | Potency (UISO) | Potency (WaGa) | Potency (C33A) | Potency (CAOV3) | Potency (CASKI) | Potency (Es-2) | Potency (HeLa) | Potency (Hek293T [2]) | Potency (JEG-3) | Potency (OV90) | Potency (PA-1)

Nc1c(CC(=O)O)cccc1C(=O)c1ccc(Br)cc1
inactive: max response (NIH3T3 [1]) 2.91% | outcome (HACAT) | Potency (MCC-13) | Potency (MKL-1) | Potency (MKL-2) | Potency (UISO) | Potency (WaGa) | Potency (C33A) | Potency (CAOV3) | Potency (CASKI) | Potency (Es-2) | Potency (HeLa) | Potency (Hek293T [2]) | Potency (JEG-3) | Potency (OV90) | Potency (PA-1) | Potency (SKOV3)

Nc1ccc(O)c(C(=O)O)c1
inactive: outcome (NIH3T3 [1]) | outcome (HACAT) | Potency (MCC-13) | Potency (MKL-1) | Potency (MKL-2) | outcome (NIH3T3 [4]) | Potency (UISO) | Potency (WaGa) | Potency (C33A) | Potency (CASKI) | Potency (Es-2) | Potency (HeLa) | Potency (Hek293T [2]) | Potency (JEG-3) | Potency (OV90) | Potency (PA-1) | Potency (SKOV3)

CN1CCN(c2cc3c(nn2)Oc2ccccc2N3C)CC1
inactive: max response (NIH3T3 [1]) -0.755% | outcome (HACAT) inactive [at 17.4 µM] | outcome (HEK293T [3]) inactive [at 17.4 µM] | Potency (MCC-13) | Potency (MCC-26) | Potency (MKL-1) | Potency (MKL-2) | Potency (UISO) | Potency (WaGa) | Potency (C33A) | Potency (CAOV3) | Potency (CASKI) | Potency (Es-2) | Potency (HeLa) | Potency (JEG-3) | Potency (OV90) | Potency (PA-1) | Potency (SKOV3)

CC(C)(C)c1nnc(NS(=O)(=O)c2ccc(N)cc2)s1
inactive: max response (NIH3T3 [1]) -3.74% | outcome (HACAT) | Potency (MCC-13) | Potency (MKL-1) | Potency (MKL-2) | Potency (UISO) | Potency (WaGa) | Potency (C33A) | Potency (CASKI) | Potency (Es-2) | Potency (HeLa) | Potency (Hek293T [2]) | Potency (JEG-3) | Potency (OV90) | Potency (PA-1) | Potency (SKOV3)

COC(=O)[C@H]1[C@H]2C[C@@H]3c4[nH]c5cc(OC)ccc5c4CCN3C[C@H]2C[C@@H](OC(=O)/C=C/c2cc(OC)c(OC)c(OC)c2)[C@@H]1OC
inactive: outcome (NIH3T3 [1]) | outcome (HACAT) inactive [at 17.4 µM] | outcome (NIH3T3 [4]) inactive [at 17.4 µM] | Potency (C33A) | Potency (CAOV3) | Potency (CASKI) | Potency (Es-2) | Potency (HeLa) | Potency (Hek293T [2]) | Potency (JEG-3) | Potency (OV90) | Potency (PA-1) | Potency (SKOV3)

CO[C@@]1(NC(=O)Cc2cccs2)C(=O)N2C(C(=O)O)=C(COC(N)=O)CS[C@@H]21
inactive: outcome (NIH3T3 [1]) | outcome (HACAT) | outcome (HEK293T [3]) | Potency (MCC-13) | Potency (MCC-26) | Potency (MKL-1) | Potency (MKL-2) | outcome (NIH3T3 [4]) | Potency (UISO) | Potency (WaGa) | Potency (C33A) | Potency (CAOV3) | Potency (CASKI) | Potency (Es-2) | Potency (HeLa) | Potency (Hek293T [2]) | Potency (JEG-3) | Potency (OV90) | Potency (PA-1) | Potency (SKOV3)

CC1(C)S[C@@H]2[C@H](NC(=O)[C@H](NC(=O)N3CCN(S(C)(=O)=O)C3=O)c3ccccc3)C(=O)N2[C@H]1C(=O)O
inactive: outcome (NIH3T3 [1]) | outcome (HACAT) | outcome (NIH3T3 [4]) | Potency (C33A) | Potency (CAOV3) | Potency (CASKI) | Potency (Es-2) | Potency (HeLa) | Potency (Hek293T [2]) | Potency (JEG-3) | Potency (OV90) | Potency (PA-1)

CCOC(=O)c1ccccc1O
inactive: max response (NIH3T3 [1]) -7.47% | outcome (HEK293T [3]) | Potency (MCC-13) | Potency (MKL-1) | Potency (MKL-2) | Potency (UISO) | Potency (WaGa) | Potency (C33A) | Potency (CAOV3) | Potency (CASKI) | Potency (Es-2) | Potency (HeLa) | Potency (Hek293T [2]) | Potency (JEG-3) | Potency (OV90) | Potency (PA-1) | Potency (SKOV3)

CCCCCCCCCCCC(=O)[O][Sn]([CH2]CCC)([CH2]CCC)[O]C(=O)CCCCCCCCCCC
inactive: max response (NIH3T3 [1]) 4.84% | outcome (HACAT) | Potency (MCC-13) | Potency (MKL-1) | Potency (MKL-2) | Potency (UISO) | Potency (WaGa) | Potency (C33A) | Potency (CAOV3) | Potency (CASKI) | Potency (Es-2) | Potency (HeLa) | Potency (Hek293T [2]) | Potency (JEG-3) | Potency (OV90) | Potency (PA-1) | Potency (SKOV3)

Nc1ccc(C(=O)O)c(O)c1
inactive: outcome (NIH3T3 [1]) | outcome (HACAT) | Potency (MCC-13) | Potency (MKL-1) | Potency (MKL-2) | outcome (NIH3T3 [4]) | Potency (UISO) | Potency (WaGa) | Potency (C33A) | Potency (CASKI) | Potency (Es-2) | Potency (HeLa) | Potency (Hek293T [2]) | Potency (JEG-3) | Potency (OV90) | Potency (PA-1) | Potency (SKOV3)
